The campaign covered roughly 2,100 compounds. About 770 (37%) were called active. The list shows a part of the results. A number with no mark means an inactive call.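 How the source made its calls: active means by-eye trace score of 1 for enhancers or -1 for inhibitors, so actives lie on both sides (some results past the limit were not filed as active); inactive means score 0, or 3 fluorescent, or 4 baseline rise.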
target: G protein-activated inward rectifier potassium channel 2 (Homo sapiens) + G protein-activated inward rectifier potassium channel 1 (Homo sapiens) (UniProt P48051+P48549); assay: GIRK1/2 thallium flux modulators, retest, confirmation, cell-based, HEK293 rmGlu8/hGIRK1/2, FluoZin-2 (AID 623911); conditions: HEK293 rmGlu8/hGIRK1/2, thallium flux FluoZin-2; actives lie on both sides; glutamate co-added at its EC20 level
Sequence (P48051 whole entry, looked up): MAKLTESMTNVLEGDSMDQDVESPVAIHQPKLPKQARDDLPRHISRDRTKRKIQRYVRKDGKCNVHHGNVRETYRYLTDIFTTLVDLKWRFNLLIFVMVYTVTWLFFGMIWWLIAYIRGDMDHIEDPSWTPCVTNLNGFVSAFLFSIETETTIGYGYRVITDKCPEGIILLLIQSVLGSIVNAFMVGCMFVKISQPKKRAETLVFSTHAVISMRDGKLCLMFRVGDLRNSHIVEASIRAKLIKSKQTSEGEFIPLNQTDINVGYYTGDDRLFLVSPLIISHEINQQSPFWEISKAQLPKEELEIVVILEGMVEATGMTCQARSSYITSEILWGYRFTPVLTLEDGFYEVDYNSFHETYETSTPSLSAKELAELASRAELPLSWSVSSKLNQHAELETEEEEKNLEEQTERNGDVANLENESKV
Sequence (P48549 whole entry, looked up): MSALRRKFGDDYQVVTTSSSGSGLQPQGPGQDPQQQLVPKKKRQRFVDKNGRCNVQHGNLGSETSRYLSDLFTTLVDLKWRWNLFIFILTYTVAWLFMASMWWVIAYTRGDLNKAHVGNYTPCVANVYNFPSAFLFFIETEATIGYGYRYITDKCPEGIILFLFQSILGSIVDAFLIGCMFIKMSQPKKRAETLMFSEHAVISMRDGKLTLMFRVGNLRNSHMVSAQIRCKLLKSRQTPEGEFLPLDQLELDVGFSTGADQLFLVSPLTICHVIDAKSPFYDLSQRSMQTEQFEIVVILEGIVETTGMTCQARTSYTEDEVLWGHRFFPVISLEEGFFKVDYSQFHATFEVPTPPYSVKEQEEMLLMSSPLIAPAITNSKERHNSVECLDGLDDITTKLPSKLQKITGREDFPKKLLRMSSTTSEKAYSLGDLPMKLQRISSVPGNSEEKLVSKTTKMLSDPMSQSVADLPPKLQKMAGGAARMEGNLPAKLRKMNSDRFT

| SMILES | manual score |
| --- | --- |
| Cc1ccc(C(=O)CC(=O)COc2ccc(Cl)cc2C)cc1 | 1 (active) |
| CN(C)CCCOc1nc2c(c(=O)n(C)c(=O)n2C)n1C | 0 |
| O=C(Nc1ccccc1N1CCCCC1)c1ccccc1F | 0 |
| Cc1ccccc1NC1=NC(=S)N(c2ccccc2)C12CCOC(C)(C)C2 (stereo not drawn) | 1 (active) |
| OCCCN=c1cc(-c2ccccc2)oc2ccc(Cl)cc12 | -1 (active) |
| Oc1ccc2ccc3cccc[n+]3c2c1 | 3 |
| CC(C)N(C(=O)CN(C#N)c1nc(N(C)C)nc(N(C)C)n1)c1ccccc1 | 0 |
| COc1cc(OC)c(-c2c3cc(O)c(=O)cc-3oc3cc(O)c(O)cc23)cc1OC | 3 |
| COC(=O)c1ccccc1NC(=S)NC(=O)c1ccc(C)cc1 | 1 (active) |
| Cc1ccccc1NC(=O)C(=O)NC(C)CCc1ccccc1 (stereo not drawn) | 0 |
| CC1CN(C2CC(C)(C)NC(C)(C)C2)CCC1=O (stereo not drawn) | 0 |
| CSC(=O)NC12CC3CC(CC(C)(C3)C1)C2 | 0 |
| O=C(Nc1ccc(-c2nc3ccccc3o2)cc1)c1cc(-n2cnnc2)ccc1Cl | 0 |
| NC(=O)CSc1ncnc2c1cnn2Cc1ccccc1 | 0 |
| COc1cccc(NC(=O)NCCCSC2CCCCC2)c1 | 1 (active) |
| COc1ccc(CN2CCNC(=O)C2CC(=O)O)cc1OC (stereo not drawn) | 0 |
| O=C1NC(=O)/C(=C\c2ccccc2Oc2ccc(F)c(F)c2)S1 | 0 |
| CCOC(=O)N1CCC(NC(=O)c2cnn3c2NC(c2ccco2)CC3C(F)(F)F)CC1 (stereo not drawn) | 0 |
| CCOC(=O)c1c(C)[nH]c(=S)c(C#N)c1-c1ccc(Cl)cc1 | 0 |
| CC1(C)Cc2nc(NCCN3CCOCC3)c(C#N)cc2CO1 | 0 |
| CCC1CCCN1Cn1cnc2c([nH]c3ccc(OC)cc32)c1=O (stereo not drawn) | 0 |
| O=C(NC(=S)Nc1ccc2c(c1)OCO2)c1ccccc1 | 0 |
| CCN(C(=O)COc1cc(=O)n(CC)c2ccccc12)c1cc(Cl)ccc1OC | -0.5 |
| CCc1ccc(CNCCNCC(C)O)cc1 (stereo not drawn) | 1 (active) |
| CC(C)n1c(CCC(=O)O)ccc1-c1ccccc1 | 0 |
| O=C(CCn1c(=O)oc2ccccc21)N1CCN(c2ccccc2Cl)CC1 | -1 (active) |

| SMILES | manual score |
| --- | --- |
| CCNC(=S)NNC(=O)c1cccn(Cc2ccc(Cl)cc2)c1=O | 0 |
| O=c1cc(CN2CCOCC2)nc(C2CC2)[nH]1 | 0 |
| O=C(CCc1nc(-c2ccccc2F)no1)NCCN1CCN(Cc2ccccc2)CC1 | 0 |
| COCC(=O)/C=C1\Sc2ccccc2N1C | 0 |
| CCCCn1c(SCC(=O)NCc2ccco2)nc2ccccc2c1=O | 0.5 |
| CCN(Cc1ccccc1)C(c1ccccn1)c1nnnn1C1CCCCC1 (stereo not drawn) | -1 (active) |
| COc1ccc(S(=O)(=O)N(CC(=O)N2CCN(c3ccccc3)CC2)c2ccccc2)cc1 | 0 |
| O=C(/C=C/c1ccc(Cl)cc1)NC(=S)NN1CCCCC1c1cccnc1 (stereo not drawn) | 0 |
| CCN(CC)c1ccc2cc(C=O)c(=O)oc2c1 | 3 |
| CCOc1ccc(-n2c(SC(C)C(=O)OC)nc3c(c2=O)SCC3)cc1 (stereo not drawn) | -1 (active) |
| O=C(N/N=C/c1ccc([N+](=O)[O-])s1)c1cccc(Br)c1 | 0 |
| CCOC(=O)CSC1=C(C#N)C(=O)NC(c2ccc(OC)c(OC)c2)S1 (stereo not drawn) | 0 |
| Cc1ccc(N=Nc2ccc(O)c3ncccc23)cc1 | 0 |
| CSc1ccccc1C(=O)Nc1cccc(C(C)=O)c1 | 0 |
| Cc1cc(NC(=O)c2ccco2)ccc1NC(=O)Cc1cccs1 | 0 |
| CC1=CC(C)(C)n2c(O)c(N=NC(N)=S)c3cccc1c32 | 0 |
| COc1cc(Cl)cc2c1Sc1ccccc1/C2=C/CCN(C)C | -1 (active) |
| Cc1ccc2oc(-c3cccc(NC(=S)NC(=O)c4cccs4)c3)nc2c1 | 0 |
| CCN(CC)S(=O)(=O)c1cccc(-c2n[nH]c(=S)n2/N=C/c2ccc(C(=O)OC)cc2)c1 | 0 |
| CCNc1ccc2noc3c2c1C(=O)c1ccccc1-3 | 0 |
| CCOC(=O)Cc1csc(NC(=S)NC(=O)c2ccccc2)n1 | 1 (active) |
| CCc1ccc(/C=c2\s/c(=C\C(=O)C(C)(C)C)[nH]c2=O)cc1 | 0 |
| COc1ccc(C(C)N2CC34C=CC(O3)C(C(=O)OCC(C)C)C4C2=O)cc1 (stereo not drawn) | 0 |
| CC1CCCC(NC(=O)Nc2cccs2)C1C (stereo not drawn) | 1 (active) |
| Cc1cccc(/C=c2\s/c(=C\C(=O)C(C)(C)C)[nH]c2=O)c1 | 0 |
| O=C(NC(=S)N1CCN(c2ccc(F)cc2)CC1)C12CC3CC(CC(C3)C1)C2 | 0 |

| SMILES | manual score |
| --- | --- |
| S=C(NN=C(C1CC1)C1CC1)Nc1ccccc1 | 0 |
| COc1ccccc1C(=O)NC(=S)NNC(=O)c1sc2ccccc2c1Cl | 0 |
| CS(=O)(=O)c1ccc2nc(NC(=O)Nc3ccc(Cl)c(Cl)c3)sc2c1 | 0 |
| CC(C)C(=O)Nc1ccccc1N1CCN(C(=O)c2ccccc2)CC1 | -1 (active) |
| O=c1[nH]c(SCc2ccccc2Cl)nc2c1CCCC2 | 0 |
| O=C(N/N=C/c1c(Cl)cccc1Cl)c1cccc(F)c1 | 0 |
| Cc1ccc(-c2cc(-c3ccccc3)[nH]c(=S)c2C#N)cc1 | 1 (active) |
| CC(C)(C)c1ccc(C(=O)NC(=S)Nn2cnnc2)cc1 | 0 |
| Cc1cccc(NC(=O)CN(c2ccc(C(C)C)cc2)S(=O)(=O)c2c(C)nn(C)c2C)n1 | -0.5 |
| CCCCc1cc(=O)oc2cc(C)cc(O)c12 | -1 (active) |
| Nc1c(-c2ccccc2)cnn1-c1ccc(C(=O)O)cc1 | 0 |
| Cc1ccccc1Nc1nc2nonc2nc1N1CCOCC1 | 0 |
| CCCc1nnc2n1N=C(c1ccc(OC)c(OC)c1)CS2 | 0 |
| COc1ccc(C2c3ccc4ccccc4c3Oc3ncn(CCN4CCOCC4)c(=N)c32)cc1 (stereo not drawn) | -1 (active) |
| Cn1c(=O)cc(OCCCC(=O)NCc2ccc3c(c2)OCO3)c2ccccc21 | 0 |
| Brc1ccccc1C1=Nn2c(nnc2-c2ccccc2)SC1 | -1 (active) |
| Cc1ccc(OCC(=O)Nc2ccc(C)c(S(=O)(=O)N3CCCCC3)c2)c([N+](=O)[O-])n1 | 1 (active) |
| Cc1ccc(S(=O)(=O)n2cnc3cc([N+](=O)[O-])ccc32)cc1C | 0 |
| CC1CC(=S)Nc2ccccc2N1Cc1ccccc1 (stereo not drawn) | 0 |
| O=C(NNC(=S)Nc1ccccc1)c1cccc(Br)c1 | 0 |
| COc1cc(NC(=O)C(=O)NNC(=O)C2CCCCC2)c(OC)cc1Cl | 1 (active) |
| CCn1c(=NC(=O)CSC(C)=O)sc2ccccc21 | 0 |
| Cc1ccnc(NC(=S)NC(=O)c2cccs2)c1 | 1 (active) |
| CCc1ccc(Nc2nc3ccccc3c(=O)s2)cc1 | 1 (active) |
| CC(C)CNC(=S)Nc1ccc(Oc2ccccc2)cc1 | 1 (active) |
| COc1ccc(-c2nnc(NC(=O)c3ccc(F)cc3)o2)cc1 | 1 (active) |

| SMILES | manual score |
| --- | --- |
| CSCSC1=C(C#N)C(c2ccccc2Cl)C(C(C)=O)=C(C)N1 (stereo not drawn) | -1 (active) |
| Cc1[nH]n2c(=O)cc(C(C)(C)C)nc2c1-c1ccccc1 | 1 (active) |
| CC1(C)Cc2ccccc2-c2nnc(SCC(=O)N3CCN(c4ccccc4)CC3)n21 | 0 |
| CCc1cc2cccc(C)c2nc1SCC(=O)c1ccc(NC(C)=O)cc1 | 0 |
| Cc1[nH]n(-c2ccccc2)c(=O)c1N=Nc1nccs1 | 1 (active) |
| CC(C)OCCCn1c(=S)[nH]c2cc3c(cc2c1=O)OCO3 | 1 (active) |
| CCOC(=O)c1ccc(NC(=S)NC2CCCC2)cc1 | 1 (active) |
| O=C(NC(=S)Nc1ccccc1N1CCOCC1)c1ccco1 | 1 (active) |
| CC(C)OCCCNC(=O)c1cccc(NC(=O)c2ccccc2)c1 | 0 |
| CCC(=O)n1nc(-c2cccnc2)nc1NCc1ccc(OC)cc1 | 0 |
| COc1ccc(C(=O)NC(=S)NC(C)C)cc1Br | 0.5 |
| S=c1[nH]nc(-c2ccc(Br)o2)n1Cc1ccccc1 | 1 (active) |
| CCOc1ccc(-c2nnc(NC(=O)c3ccc(OCC(C)C)c(OC)c3)o2)cc1 | 1 (active) |
| Cc1nnc(NC(=O)c2ccco2)s1 | 0 |
| CCOC(=O)c1ccc(NC(=O)Nc2ccc(OC)c(OC)c2)cc1 | 0.5 |
| COC(=O)CSC1=NS(=O)(=O)c2ccccc21 | -1 (active) |
| Cc1ccc(C)c(-n2nnnc2SCC(=O)Nc2cccc(-c3nnc4n3CCCCC4)c2)c1 | 3 |
| Cc1cc(C(=O)N2CCN(CCc3ccccc3)CC2)no1 | 0 |
| COc1ccc(Cn2c(=S)[nH]c3ccsc3c2=O)cc1 | 1 (active) |
| O=C(Nc1ccc(Br)cc1)C1CCC(=O)N1Cc1ccccc1Cl (stereo not drawn) | 0 |
| COc1ccc2c(-c3ccccc3)cc(SCC(=O)N(C)C3CCS(=O)(=O)C3)nc2c1 (stereo not drawn) | 0 |
| Cc1cc(=S)[nH]c2c(C)cccc12 | 1 (active) |
| CCOC(=O)c1c(C)[nH]c2c1cc(O)c1ccccc12 | 0 |
| Cn1ncc2cc(NC(=S)NC(=O)c3ccccc3)ccc21 | 0 |
| COc1cc(OC)cc(C(=O)Nc2nc(-c3ccccc3)c(-c3ccccc3)o2)c1 | 0 |
